# ± gives the standard deviation. Whole data set: some 6,600 sequences, median “pre-steady-state target cleavage rate” near 0.07, cut for the highest 2% near 0.72. The list comes from a sample in which the highest values are over-represented; it also holds similar and randomly drawn sequences.
# System: MIWI (PIWIL1) piRISC loaded with Kctd7 piRNA (30 nt)
# Assay: pre-steady-state target cleavage rate (min^-1); MIWI and MILI are mouse PIWI proteins and EfPiwi is from a freshwater sponge; tags in brackets are library labels; higher = faster piRNA-guided slicing of the target
# Conditions: guide: Kctd7 piRNA 5'p-UGUUAAUCUCUCAGAGAAGGUGACAGUGAU; auxiliary factor: 500 nM mouse GTSF1
# Experimental: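 Cleave-'n-Seq: a library of target RNAs (target site embedded in constant flanks, ACAGCATTCCGCGTTAGTGATATCCG... 5' flank; DNA-blocked outside the site) at 0.1 nM was incubated with 1 nM active mouse MILI or MIWI piRISC (synthetic 5'-monophosphorylated piRNA guide) with or without 500 nM mouse GTSF1 at 33 °C for 1 min to 16 h. Uncleaved targets were sequenced and normalised to non-target controls, and the pooled three trials were fitted to a burst-and-steady-state model to give the pre-steady-state cleavage rate (min^-1; k3 is constrained to at most 1e-4). Sequence is the target site only; target names encode pairing extent (gX:gY) and contiguous / 1-mismatch / 2-mismatch / bulge geometry. Fits with R² ≤ 0 are excluded.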
row,Sequence,pre-steady-state target cleavage rate
1,UACACUGUCACUUUCUCUGAGAGAUUAACA,0.725 ± 0.025
2,AUCACUGCCACCUUCUCUGAGAGAUUAACA,0.773 ± 0.044
3,AUGACUGUCACCUUCACUGAGAGAUUAACA,0.541 ± 0.032
4,AUCACUGUCACCUUCUCUGAGAGAUUAAUCA,0.381 ± 0.04
5,UAGUGACAGACCUUCUCUGAGACAUUAACA,0.039 ± 0.0076
6,UUCACUGUCACCUUUUCUGAGAGAUUAACA,0.679 ± 0.028
7,UACACUGCUCACCUUCUCUGAGAGAUUAACA,0.623 ± 0.035
8,UAGUGACUCACCUUCUCUGAGUGAUUAACA,0.0244 ± 0.0052
9,UACUCUGUCACCAUCUCUGAGAGAUUAACA,0.69 ± 0.036
10,AUCACUGUCACCUUCUCUGAGAGAUUAACU [g2:g30:cont:t1U],0.526 ± 0.057
11,AUCUGUGUCACCUUCUCUGAGAGAUUAACA,0.417 ± 0.025
12,UUCAGUGUCACCUACUCUGAGAGAUUAACA,0.509 ± 0.033
13,UAGACUGUCACCAUCUCUGAGAGAUUAACA,0.741 ± 0.052
14,UAGUGACUCACCUUCUCUGACUGAUUAACA,0.00516 ± 0.0026
15,AUCACUGUCACCUUCUCUGACAGAUUAUCA,0.0262 ± 0.0092
16,AUCACUGUCACCAUCUCUGAGAGAUUAACA,0.795 ± 0.048
17,UAGUGACAGUGGAUCUCUGAGAAAUUAACA,< 0.0001
18,UAGUCUGUCACUUUCUCUGAGAGAUUAACA,0.642 ± 0.023
19,UAGUGACAGUCCUUCUCUGAGGGAUUAACA,0.0348 ± 0.0076
20,AUCACUGUCACCUUCUCUGAGAGAUUAACA [g2:g30:cont:t1A],0.734 ± 0.035
21,UAGUGACAGACCUUCUCUGUGAGUUUAACA,0.0139 ± 0.0037
22,UACACUGUCACCUUCUCCGAGAGAUUAACA,0.351 ± 0.051
23,UAGACUGUCACCAUUCUCUGAGAGAUUAACA,0.792 ± 0.055
24,UAGUGUCACACCUUCUCUGAGAGAUAUUGA,0.00616 ± 0.0033

row,Sequence,pre-steady-state target cleavage rate
1,UACUCUGUCACCUUCUCUGAGAGAUUAACA,0.663 ± 0.03
2,AUACUGUCACCUUCUCUGAGAGAUUAACA,0.756 ± 0.043
3,UUGUCUGUCACCUUCUCUGAGAGAUUAACA,0.691 ± 0.031
4,UUCACUGUCACCAUCUCUGAGAGAUUAAGA,0.134 ± 0.025
5,UAGUGACUCACCUUGUCUGUGAGAUUAACA,0.0416 ± 0.0061
6,AUCACUGUCACCUUCUCUGAGAGAUUAACG [g2:g30:cont:t1G],0.713 ± 0.037
7,UUGACUGUCACCAUCUCUGAGAGAUUAACA,0.756 ± 0.044
8,UAGACUGUCACCUUCUCUGAGGGAUUAACA,0.741 ± 0.051
9,UAGUGACUCACCUUCUCAGAGAGAUAAACA,0.027 ± 0.0057
10,UAGUGAGUCACCUUCUCUGAGAGAUUAUGA,0.088 ± 0.019
11,UAGACUGUCUGGUUCUCUGAGAGAUUAUGA,< 0.0001
12,UUCACUGUCACCUUCUCCUGAGAGAUUAACA,0.795 ± 0.21
13,AUCACUGUCACCUUGUCUGAGAGAUAAACA,0.552 ± 0.085
14,AUCACUGUCACCUUCCCUGAGAGAUUAACA,0.449 ± 0.064
15,UUCACUGUCACCUUGUCUGAGAGAUUUACA,0.671 ± 0.12
16,UUCUCUGUCACCAUCUCUGAGAGAUUAACA,0.514 ± 0.023
17,AACACUGUCUCCUUCUCUGAGAGAUUAACA,0.738 ± 0.039
18,UACACUGUCACGUUCUCUGUGAGAUUAACA,0.233 ± 0.014
19,AUCACUGUCAGCUUCUCUGAGAGAUUAACA,0.802 ± 0.044
20,AUGACUGUCACGUUCUCUGAGAGAUUAACA,0.755 ± 0.054
21,UUCACUGUCACCUUGUCUGAGAGAUUUUGA,1.06 ± 0.27
22,UACACUGUCACGAACUCUGAGAGAUUAACA,0.131 ± 0.019
23,UUCACUGUCUACCUUCUCUGAGAGAUUAACA,0.208 ± 0.022
24,UAGCCUGUCACCUUCUCUGAGAGAUUAACA,0.752 ± 0.056

row,Sequence,pre-steady-state target cleavage rate
1,UAGUGACACACCUUCUGUGAGAGAUUAUGA,0.015 ± 0.007
2,UAGACCUGUCACCUUCUCUGAGAGAUUAACA,0.652 ± 0.043
3,UUCACUGUCACCUUCUCUGAGAGUUUUACA,0.559 ± 0.12
4,UACACUGUUCACCUUCUCUGAGAGAUUAACA,0.614 ± 0.025
5,UAGUGAGUCACCUUCUCUGAGUCUUUAAGA,0.00546 ± 0.0039
6,UACACUGUCACCUUCUCUGAGUGAUUUACA,0.0176 ± 0.0081
7,UAGUGUGUCACCUUCUCUGAGACAUAAACA,0.0331 ± 0.0077
8,UUGCACUGUCACCUUCUCUGAGAGAUUAACA,0.781 ± 0.045
9,UAGUCUGUCACCUUCUCACAGAGAUUAACA,0.0188 ± 0.0059
10,UACACUGCCACCUUCUCUGAGAGAUUAACA,0.613 ± 0.035
11,UAGAGUGUCACCAUCUCUGAGAGAUUAACA,0.741 ± 0.045
12,UACACUGUCACCAUCUCUGAGAGAUUAACA,0.532 ± 0.044
13,UAGUGAGUCACCUUCUCUGAGAGUAUAUGA,0.0298 ± 0.012
14,AUCACUGUCACCUUCACUGAGAGAUUUUGA,0.339 ± 0.082
15,AACUCUGUCACCUUCUCUGAGAGAUUAACA,0.715 ± 0.034
16,UAGACUGUCACCUUCUCUGUGACAUUAACA,0.0186 ± 0.0033
17,UAGUCUGUCACCUUCUCUGAGAGAAAUACA,0.0823 ± 0.015
18,UACACUGACACCUUCUCUGUGAGAUUAACA,0.181 ± 0.019
19,UAGUGACAGUCCUUCUCUGAGACAUUAACA,0.0121 ± 0.0033
20,AUCACUCGUCACCUUCUCUGAGAGAUUAACA,0.747 ± 0.043
21,AUCACUGUCUGCUUCUCUGAGAGAUUAACA,0.74 ± 0.042
22,UACACUGUCAGCUUCUCUGAGAGAUUAACA,0.655 ± 0.027
23,AUCACUGUCACUUUCUCUGAGAGAUUAACA,0.794 ± 0.04
